About 7,900 targets were measured; listed, in parts, are those with a hit and a random draw of the rest. About 0.6% of all pairs of compound and target were hits. Values without a mark were called inactive.
Assays:
Assay in all cases: log2 fold change, soluble protein after heating vs DMSO (PISA); higher = thermal stabilisation; K562 cells, 10 uM, 30 min; active = over 0.2 and 3.5 SD of the protein, either way, in both replicates (recomputed)
[1] = compound: NC(=O)Nc1cc(-c2cccc(F)c2)sc1C(=O)N[C@H]1CCCNC1
Outline: (§1)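 Values are thermal stability changes relative to control samples and are taken from duplicates. They are stated as log2 fold changes. Before quantification by TMTpro 16plex LC-MS/MS with equalised channel sums, K562 cells at 2×10^6 cells/mL were treated with 10 μM compound for 30 min, heated in aliquots for 3 min across 48°C-58°C, pooled, extracted in PBS with 0.5% NP-40 at 4°C, and centrifuged at 21,000xg for 90 min to give the soluble supernatant.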

[2] = compound: NC(=O)c1cnc(N[C@@H]2CCCC[C@@H]2N)nc1Nc1cccc(-n2nccn2)c1
Outline: as §1

[3] = compound: NC1(c2ccc(-c3nc4ccn5c(=O)[nH]nc5c4cc3-c3ccccc3)cc2)CCC1
Outline: as §1

[4] = compound: NCC(=O)Nc1ccc(-n2nc(C(F)(F)F)cc2-c2ccc3c(ccc4ccccc43)c2)cc1
Outline: as §1

entinostat = compound: Nc1ccccc1NC(=O)c1ccc(CNC(=O)OCc2cccnc2)cc1 [entinostat]
Outline: as §1

vorinostat = compound: O=C(CCCCCCC(=O)Nc1ccccc1)NO [vorinostat]
Outline: as §1

citarinostat = compound: O=C(CCCCCCNC(=O)c1cnc(N(c2ccccc2)c2ccccc2Cl)nc1)NO [citarinostat]
Outline: as §1

silmitasertib = compound: O=C(O)c1ccc2c(c1)nc(Nc1cccc(Cl)c1)c1ccncc12 [silmitasertib]
Outline: as §1

[5] = compound: O=C1NC(=O)C(c2cnc3ccccn23)=C1c1cn2c3c(cc(F)cc13)CN(C(=O)N1CCCCC1)CC2
Outline: as §1

[6] = compound: c1cc(OCCN2CCCCC2)cc(-c2n[nH]c3ccc(-c4nnc[nH]4)cc23)c1
Outline: as §1

UniProt P51687, sequence (P51687 whole entry, looked up): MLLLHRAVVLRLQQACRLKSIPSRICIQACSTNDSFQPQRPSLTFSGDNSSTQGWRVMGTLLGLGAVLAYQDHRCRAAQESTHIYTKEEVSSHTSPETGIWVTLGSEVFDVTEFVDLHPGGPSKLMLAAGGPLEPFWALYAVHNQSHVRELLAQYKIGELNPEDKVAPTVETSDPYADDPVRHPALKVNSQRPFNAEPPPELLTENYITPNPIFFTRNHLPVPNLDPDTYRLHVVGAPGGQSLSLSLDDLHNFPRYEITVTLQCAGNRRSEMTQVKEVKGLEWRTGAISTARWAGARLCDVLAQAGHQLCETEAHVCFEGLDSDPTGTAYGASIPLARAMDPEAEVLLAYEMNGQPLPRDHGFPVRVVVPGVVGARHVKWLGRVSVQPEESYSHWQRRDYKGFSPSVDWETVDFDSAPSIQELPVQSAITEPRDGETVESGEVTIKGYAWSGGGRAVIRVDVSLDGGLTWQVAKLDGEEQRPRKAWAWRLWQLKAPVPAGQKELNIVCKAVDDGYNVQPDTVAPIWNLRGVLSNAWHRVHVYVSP
UniProt Q9BSF4, sequence (Q9BSF4 whole entry, looked up): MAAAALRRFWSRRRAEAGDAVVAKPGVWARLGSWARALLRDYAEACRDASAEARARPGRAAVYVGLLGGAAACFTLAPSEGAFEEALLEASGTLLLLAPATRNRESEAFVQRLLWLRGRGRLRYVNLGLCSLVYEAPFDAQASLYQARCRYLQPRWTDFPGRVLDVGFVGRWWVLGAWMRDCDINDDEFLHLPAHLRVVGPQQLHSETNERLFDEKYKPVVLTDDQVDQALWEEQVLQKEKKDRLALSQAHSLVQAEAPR
UniProt Q8TCT7, sequence (Q8TCT7 whole entry, looked up): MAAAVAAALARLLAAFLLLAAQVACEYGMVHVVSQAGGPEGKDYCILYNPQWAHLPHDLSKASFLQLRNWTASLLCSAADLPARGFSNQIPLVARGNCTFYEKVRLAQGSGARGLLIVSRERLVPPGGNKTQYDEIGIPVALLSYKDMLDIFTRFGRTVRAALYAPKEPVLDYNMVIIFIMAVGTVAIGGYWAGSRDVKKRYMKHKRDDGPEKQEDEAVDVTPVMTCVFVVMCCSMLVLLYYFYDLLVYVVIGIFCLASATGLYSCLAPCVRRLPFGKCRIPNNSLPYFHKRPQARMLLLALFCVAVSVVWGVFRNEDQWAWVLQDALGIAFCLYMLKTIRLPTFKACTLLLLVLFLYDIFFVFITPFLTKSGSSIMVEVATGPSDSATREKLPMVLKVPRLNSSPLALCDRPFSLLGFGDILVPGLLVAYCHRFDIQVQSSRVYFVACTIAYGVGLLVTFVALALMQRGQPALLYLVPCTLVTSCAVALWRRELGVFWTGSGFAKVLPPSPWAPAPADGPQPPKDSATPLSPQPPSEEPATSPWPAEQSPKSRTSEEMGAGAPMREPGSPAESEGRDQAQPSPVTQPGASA
UniProt Q4KMP7, sequence (Q4KMP7 whole entry, looked up): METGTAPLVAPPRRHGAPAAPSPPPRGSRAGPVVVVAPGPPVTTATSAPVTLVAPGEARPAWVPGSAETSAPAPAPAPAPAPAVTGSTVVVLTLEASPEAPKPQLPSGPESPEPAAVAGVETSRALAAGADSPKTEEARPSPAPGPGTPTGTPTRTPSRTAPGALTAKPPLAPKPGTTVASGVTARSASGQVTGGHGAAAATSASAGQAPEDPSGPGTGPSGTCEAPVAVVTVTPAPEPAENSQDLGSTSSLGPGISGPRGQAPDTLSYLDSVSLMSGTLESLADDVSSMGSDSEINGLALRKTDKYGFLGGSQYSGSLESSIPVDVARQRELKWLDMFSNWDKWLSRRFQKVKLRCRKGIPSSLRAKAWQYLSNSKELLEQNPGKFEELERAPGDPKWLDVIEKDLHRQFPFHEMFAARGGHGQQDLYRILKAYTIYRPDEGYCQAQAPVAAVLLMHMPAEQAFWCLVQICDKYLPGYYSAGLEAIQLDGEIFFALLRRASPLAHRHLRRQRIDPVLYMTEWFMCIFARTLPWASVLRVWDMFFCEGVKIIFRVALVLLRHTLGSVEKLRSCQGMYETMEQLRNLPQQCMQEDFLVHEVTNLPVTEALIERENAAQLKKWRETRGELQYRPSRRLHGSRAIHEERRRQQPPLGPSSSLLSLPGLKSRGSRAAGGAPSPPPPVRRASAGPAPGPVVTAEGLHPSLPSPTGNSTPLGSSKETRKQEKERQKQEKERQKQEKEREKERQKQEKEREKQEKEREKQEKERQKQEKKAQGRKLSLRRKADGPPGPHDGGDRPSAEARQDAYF
UniProt O00506, sequence (O00506 whole entry, looked up): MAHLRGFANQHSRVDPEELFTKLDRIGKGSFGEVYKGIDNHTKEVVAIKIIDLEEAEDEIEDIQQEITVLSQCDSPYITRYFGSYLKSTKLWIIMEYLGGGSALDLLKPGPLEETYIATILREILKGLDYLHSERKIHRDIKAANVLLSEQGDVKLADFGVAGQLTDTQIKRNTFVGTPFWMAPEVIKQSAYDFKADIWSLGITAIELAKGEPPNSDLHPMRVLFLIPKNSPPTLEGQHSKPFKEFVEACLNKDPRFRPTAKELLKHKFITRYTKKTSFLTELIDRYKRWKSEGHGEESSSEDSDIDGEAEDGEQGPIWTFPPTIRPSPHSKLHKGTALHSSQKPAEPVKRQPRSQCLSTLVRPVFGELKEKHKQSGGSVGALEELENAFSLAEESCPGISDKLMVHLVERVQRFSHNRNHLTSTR
UniProt P51571, sequence (P51571 whole entry, looked up): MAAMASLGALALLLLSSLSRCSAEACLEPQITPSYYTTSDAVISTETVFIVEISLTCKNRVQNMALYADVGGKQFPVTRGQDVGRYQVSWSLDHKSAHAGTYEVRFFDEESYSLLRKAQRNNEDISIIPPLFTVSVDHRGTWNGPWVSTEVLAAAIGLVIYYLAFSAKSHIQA
UniProt Q08170, sequence (Q08170 whole entry, looked up): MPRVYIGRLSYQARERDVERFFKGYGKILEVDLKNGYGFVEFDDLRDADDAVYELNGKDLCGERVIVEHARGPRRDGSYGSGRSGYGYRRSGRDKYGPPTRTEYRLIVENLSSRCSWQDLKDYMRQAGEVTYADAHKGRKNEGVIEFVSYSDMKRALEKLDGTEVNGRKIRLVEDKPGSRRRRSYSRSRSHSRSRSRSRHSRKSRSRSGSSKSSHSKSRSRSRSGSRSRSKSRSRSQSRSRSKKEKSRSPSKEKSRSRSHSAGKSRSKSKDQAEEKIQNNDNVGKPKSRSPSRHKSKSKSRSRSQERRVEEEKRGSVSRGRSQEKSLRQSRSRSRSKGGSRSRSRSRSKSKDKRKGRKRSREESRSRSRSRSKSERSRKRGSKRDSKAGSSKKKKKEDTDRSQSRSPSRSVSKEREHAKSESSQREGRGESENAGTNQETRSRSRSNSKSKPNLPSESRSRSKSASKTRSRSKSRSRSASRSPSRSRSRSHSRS
UniProt Q8N0X7, sequence (Q8N0X7 whole entry, looked up): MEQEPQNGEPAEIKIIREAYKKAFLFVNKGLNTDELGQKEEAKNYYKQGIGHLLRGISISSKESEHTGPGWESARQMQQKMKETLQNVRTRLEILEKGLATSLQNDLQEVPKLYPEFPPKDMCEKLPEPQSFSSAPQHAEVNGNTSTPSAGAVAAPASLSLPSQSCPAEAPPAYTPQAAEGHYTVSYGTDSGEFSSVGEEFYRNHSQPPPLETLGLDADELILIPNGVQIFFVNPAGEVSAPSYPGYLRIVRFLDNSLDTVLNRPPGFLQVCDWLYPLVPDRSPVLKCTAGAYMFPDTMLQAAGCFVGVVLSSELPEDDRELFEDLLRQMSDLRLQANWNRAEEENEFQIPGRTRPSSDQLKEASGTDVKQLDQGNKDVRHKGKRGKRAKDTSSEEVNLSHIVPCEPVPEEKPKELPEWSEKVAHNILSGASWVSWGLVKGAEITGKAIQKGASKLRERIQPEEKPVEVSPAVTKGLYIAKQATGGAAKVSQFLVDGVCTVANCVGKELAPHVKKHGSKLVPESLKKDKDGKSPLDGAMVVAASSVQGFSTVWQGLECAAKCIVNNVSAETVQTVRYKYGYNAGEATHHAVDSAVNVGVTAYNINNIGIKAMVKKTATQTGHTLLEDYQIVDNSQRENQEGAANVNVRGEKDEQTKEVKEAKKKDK
UniProt Q13573, sequence (Q13573 whole entry, looked up): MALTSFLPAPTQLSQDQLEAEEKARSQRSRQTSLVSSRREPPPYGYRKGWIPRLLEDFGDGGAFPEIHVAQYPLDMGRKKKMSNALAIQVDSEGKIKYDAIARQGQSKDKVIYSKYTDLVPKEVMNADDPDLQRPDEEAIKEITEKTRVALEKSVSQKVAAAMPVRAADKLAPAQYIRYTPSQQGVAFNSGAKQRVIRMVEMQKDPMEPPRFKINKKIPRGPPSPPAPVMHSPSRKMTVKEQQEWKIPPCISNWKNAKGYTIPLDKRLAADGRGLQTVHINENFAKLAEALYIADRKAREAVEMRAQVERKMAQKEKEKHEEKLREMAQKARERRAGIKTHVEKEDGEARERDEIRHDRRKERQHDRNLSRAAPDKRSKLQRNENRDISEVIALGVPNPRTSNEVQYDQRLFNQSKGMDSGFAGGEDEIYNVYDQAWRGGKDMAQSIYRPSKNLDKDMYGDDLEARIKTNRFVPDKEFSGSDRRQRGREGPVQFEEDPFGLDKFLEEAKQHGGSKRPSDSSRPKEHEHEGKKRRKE
UniProt Q16629, sequence (Q16629 whole entry, looked up): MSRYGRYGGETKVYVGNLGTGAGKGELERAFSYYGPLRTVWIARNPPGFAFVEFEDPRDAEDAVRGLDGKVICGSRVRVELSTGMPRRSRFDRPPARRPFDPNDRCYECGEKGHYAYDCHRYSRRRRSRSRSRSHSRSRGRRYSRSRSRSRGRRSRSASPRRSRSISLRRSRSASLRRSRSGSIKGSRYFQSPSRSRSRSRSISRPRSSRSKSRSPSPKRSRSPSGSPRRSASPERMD
UniProt Q8N5G0, sequence (Q8N5G0 whole entry, looked up): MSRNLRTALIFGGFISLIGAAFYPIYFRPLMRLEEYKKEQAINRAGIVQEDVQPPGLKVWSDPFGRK

| Target | log2 fold change [1] | log2 fold change [2] | log2 fold change [3] | log2 fold change [4] | log2 fold change (entinostat) | log2 fold change (vorinostat) | log2 fold change (citarinostat) | log2 fold change (silmitasertib) | log2 fold change [5] | log2 fold change [6] |
| --- | --- | --- | --- | --- | --- | --- | --- | --- | --- | --- |
| TK1 (UniProt P04183) | 0.021 | 0.018 | 0.02 | 0.031 | -0.068 | -0.007 | 0.016 | 0.013 | -0.025 | -0.027 |
| SNW1 (UniProt Q13573) | 0.034 | 0.019 | 0.017 | 0.02 | -0.056 | -0.044 | -0.019 | 0.062 | 0.05 | -0.05 |
| SSX2 (UniProt Q16385) | -0.049 | -0.094 | -0.02 | -0.057 | -0.054 | -0.022 | -0.025 | 0.011 | -0.098 | 0.033 |
| SRSF4 (UniProt Q08170) | -0.059 | 0.036 | 0.196 | 0.03 | -0.002 | -0.02 | -0.028 | -0.005 | 0.206 | -0.228 |
| SLC9A6 isoform 2 (UniProt Q92581) | -0.021 | 0.016 | -0.091 | -0.02 | -0.017 | -0.078 | 0.025 | 0.027 | -0.021 | -0.073 |
| SRSF7 (UniProt Q16629) | 0 | 0.13 | 0.525 | 0.027 | -0.079 | 0 | -0.132 | -0.144 | 0.357 | -0.33 |
| STK38 (UniProt Q15208) | -0.072 | -0.077 | -0.11 | -0.062 | 0.129 | 0.016 | 0.097 | 0.061 | 0.004 | -0.086 |
| SLC7A6OS (UniProt Q96CW6) | -0.023 | -0.085 | -0.079 | 0.042 | -0.043 | 0.056 | 0.098 | 0.06 | -0.036 | -0.037 |
| SP1 (UniProt P08047) | -0.017 | 0.011 | 0.1 | -0.001 | -0.005 | 0.052 | -0.057 | -0.007 | 0.088 | -0.088 |
| TFB2M (UniProt Q9H5Q4) | -0.029 | -0.066 | -0.187 | -0.066 | 0.054 | 0.027 | 0.01 | 0.046 | -0.024 | 0.003 |
| SLC7A6 (UniProt Q92536) | -0.07 | 0.089 | 0.06 | -0.017 | -0.029 | -0.003 | 0.026 | 0.007 | -0.135 | -0.049 |
| SNX2 (UniProt O60749) | -0.001 | -0.204 | -0.146 | 0 | 0.092 | 0.093 | 0.062 | -0.068 | -0.044 | -0.082 |
| TIMM29 (UniProt Q9BSF4) | -0.16 | -0.024 | -0.069 | -0.011 | -0.04 | -0.093 | -0.016 | 0.006 | -0.08 | -0.004 |
| TBC1D10B (UniProt Q4KMP7) | -0.141 | 0.007 | 0.038 | -0.027 | 0.017 | -0.03 | 0.039 | -0.009 | -0.005 | -0.283 (active) |
| TELO2 (UniProt Q9Y4R8) | -0.039 | -0.1 | -0.207 | 0.037 | 0.039 | 0.137 | 0.009 | 0.067 | 0.117 | -0.075 |
| SSR4 (UniProt P51571) | 0.032 | -0.013 | -0.011 | 0.023 | -0.011 | 0 | 0.019 | -0.029 | 0.004 | -0.056 |
| STK25 (UniProt O00506) | -0.029 | -0.06 | -0.136 | -0.08 | -0.016 | 0.042 | -0.026 | 0.078 | -0.064 | -0.034 |
| SNX9 (UniProt Q9Y5X1) | -0.013 | -0.022 | -0.102 | -0.055 | 0.037 | 0.058 | 0.024 | 0.033 | -0.065 | -0.067 |
| SPPL2B (UniProt Q8TCT7) | 0.06 | 0.009 | -0.031 | -0.016 | -0.052 | -0.013 | 0.05 | -0.037 | 0.029 | -0.025 |
| SMIM20 isoform 2 (UniProt Q8N5G0) | -0.056 | -0.032 | 0 | 0.002 | 0.031 | 0.057 | -0.004 | -0.01 | -0.154 | -0.049 |
| SLC6A6 (UniProt P31641) | -0.099 | 0.03 | 0.024 | -0.19 | -0.031 | -0.059 | 0.065 | 0.039 | 0.086 | 0.269 (active) |
| TAOK3 (UniProt Q9H2K8) | -0.013 | -0.149 | -0.048 | 0 | 0.034 | 0.036 | 0.106 | 0 | 0.021 | -0.203 |
| SPART (UniProt Q8N0X7) | -0.032 | -0.105 | -0.053 | 0.006 | 0.043 | -0.032 | 0.015 | 0.081 | -0.024 | 0.04 |
| SUOX (UniProt P51687) | -0.031 | -0.022 | 0.025 | -0.005 | -0.014 | -0.124 | -0.017 | -0.021 | -0.027 | 0.014 |
| SNX3 (UniProt O60493) | -0.014 | -0.241 | -0.19 | -0.001 | 0.025 | 0.105 | 0.048 | 0.132 | -0.037 | -0.116 |
| TIMM44 (UniProt O43615) | -0.085 | -0.141 | -0.372 (active) | -0.023 | 0.084 | 0.04 | 0.066 | -0.041 | -0.027 | -0.048 |
| SMAD9 (UniProt O15198) | -0.114 | 0.001 | -0.069 | 0.05 | -0.076 | 0.006 | -0.017 | -0.055 | -0.111 | -0.029 |
| SMC5 (UniProt Q8IY18) | 0.057 | -0.034 | -0.083 | -0.051 | -0.033 | 0.017 | -0.021 | 0.052 | -0.1 | -0.051 |
| SUCLG1 (UniProt P53597) | -0.037 | -0.077 | -0.106 | -0.059 | 0.012 | 0 | 0.043 | -0.037 | -0.073 | -0.049 |
| SMARCA5 (UniProt O60264) | -0.084 | -0.121 | -0.095 | -0.01 | 0.097 | 0.204 | -0.094 | 0.028 | -0.034 | 0.03 |
